The record followed here is PubChem BioAssay.

A short description of the assay: small-molecule microarray binders of probe aCHRDL2, primary screen, biochemical, biotinylated probe, 635/667 nm fluorescence (AID 1100). The note with it: higher = more signal.
Regarding `COC(=O)[C@@]1(Cc2ccccc2)[C@H]2c3cc(C(=O)N4CCCC4)n(Cc4ccccc4)c3C[C@H]2CN1C(=O)c1ccccc1`, the composite z-score was found to be 0.94. Consider `CC(C)C[C@@H]1NC(=O)[C@@]23C(=O)N[C@@H](Cc4ccccc4)C2[C@H](C)[C@@]2(C)O[C@H]2C3/C=C/C/C=C\CNC(=O)[C@@H]2CCCN2C1=O` (stereo partly drawn), for which the composite z-score was -0.719. With `COC(=O)[C@@]1(Cc2ccc(OC)cc2)[C@H]2c3cc(C(=O)N4CCCC4)n(CCF)c3C[C@H]2CN1C(=O)c1ccccc1`, the composite z-score was determined as 1.56. `C=C(/C(=C/C[C@@H](OC(=O)c1ccncc1)c1cccc(OCCO)c1)c1cc(C(=O)OC)ccc1OC)C(C)C`: the composite z-score is -0.115. With `O=C(CS)NCCCCCNC(=O)[C@@H]1C[C@@H]2C(=O)N3CCC[C@H]3C(=O)N2[C@@H]1c1ccc(O)cc1`, the composite z-score came out at 0.61. Take `COc1cccc(C)c1NC(=O)O[C@H]1[C@H](OC(=O)Nc2ccccc2)[C@H](OC(=O)Nc2ccccc2)[C@@H](OC)O[C@@H]1CO`: the composite z-score turned out to be 0.708.

In turn, `COc1ccc(C#Cc2ccc3c(c2)[C@]2(C(=O)N3)[C@H](C(=O)O)[C@H]3C(=O)O[C@H](c4ccccc4)[C@H](c4ccccc4)N3[C@@H]2c2ccc(OCCO)cc2)cc1` showed a composite z-score of 0.296. The same measure for `COc1cc2c(cc1OC)CN(C(=O)[C@@H]1[C@H]3C(=O)O[C@H](c4ccccc4)[C@H](c4ccccc4)N3[C@H](c3ccc(O)cc3)[C@@]13C(=O)Nc1ccc(C#CCNC(N)=O)cc13)CC2`: 0.0095. The same measure for `COc1ccc([Si](C)(C)[C@@H]2[C@@H](CCO)O[C@]3(C(=O)N(Cc4cccc(N5C(=O)COc6ccccc65)c4)c4ccccc43)[C@H]2C)cc1`: 0.298. `Cc1ccc(-c2cccc(=O)o2)cc1` yielded a composite z-score of -0.0115. `COC(=O)c1ccc(OC)c(/C=C\CC(CCc2ccccc2)OC(C)=O)c1` (stereo not drawn) returned a composite z-score of -0.101.

`C=C(C(=O)CC[C@H](OC(=O)c1cccnc1)c1ccc(OCCO)cc1)C(C)C`: the composite z-score was -0.049. As for `CCCC=C(CCC)[C@@H](NS(=O)(=O)c1cccc2cccnc12)c1ccc(C(=O)OC)cc1`, the figure is 1.46; as for `CC(C)CCC[C@@H](C)[C@H]1CC[C@@]2(C)C3=C(CC[C@]12C)[C@@]1(C)CC[C@H](OC(=O)c2ccc(N)cc2)C(C)(C)C1CC3` (stereo partly drawn), -0.761. The same measure for `C[C@H]1ON(c2ccccc2)[C@@H](c2ccccc2)[C@@H]1C(=O)N1C(=O)OC[C@@H]1c1ccccc1`: -0.351. `Cc1ccc(S[C@]2(C(=O)O)CC(=O)N(Cc3ccccc3C(F)(F)F)[C@@H]2c2ccc(CO)cc2)cc1`: the composite z-score came to 1.08. As for `C=CCN1C(=O)[C@@]2(O[C@@H](CCO)[C@H]([Si](C)(C)c3ccc(OC)cc3)[C@H]2C)c2cc(NC(=O)[C@H](C)O)ccc21`, the figure is -0.0061. As for `CN1C(=O)C2C=CC(C(O)COCc3ccccc3)N(Nc3ccccc3)C2C1=O` (stereo not drawn), the figure is 0.285.

Turning to `C=CCC(OC(C)=O)[C@@H]1[C@@H](N(Cc2cc3ccccc3o2)C(=O)Cc2ccc(OC)cc2)c2cc(OCCCO)ccc2N1C(=O)c1ccc(-c2ccccc2)cc1` (stereo partly drawn), the composite z-score is 0.63.

`CC1CC/C=C\[C@H]2OC34C=CCN(c5ccc(Cl)cc5)C(=O)[C@H]3N(C(CO)C(C)C)C(=O)[C@]4(C)C2C(=O)O1` (stereo partly drawn) came in with a composite z-score of 0.281. Turning to `COCCOC(=O)N1C(=O)[C@@]2(c3cc(C#CC4(O)CCCCCC4)ccc31)[C@H](C(=O)N1CCc3cc(OC)c(OC)cc3C1)[C@H]1C(=O)O[C@H](c3ccccc3)[C@H](c3ccccc3)N1[C@@H]2c1ccccc1OCCO`, the composite z-score amounted to 0.173. Compound `CC(C)C(CO)N1C(=O)[C@@H]2[C@H]3C(=O)OCC=C[C@H]3OC23C=CCN(Cn2nnc4ccccc42)C(=O)[C@@H]13` (stereo partly drawn) returned a composite z-score of 0.465.

`O=C1C2C=CC(C(O)c3ccc(Br)cc3)N(Nc3ccccc3)C2C(=O)N1c1ccccc1` (stereo not drawn): the composite z-score is 0.504. As to `CN(C)CCCCNC(=O)[C@H]1C[C@H]2C(=O)N[C@@H](CCCC[N+](C)(C)C)C(=O)N2[C@H]1c1cccc(OCCO)c1`, the composite z-score is 0.15. The same measure for `O=C1C2C=CC(C(O)c3ccccn3)N(Nc3ccccc3)C2C(=O)N1c1ccccc1` (stereo not drawn): 0.5; for `COC(=O)[C@@]1(Cc2ccc(OC)cc2)[C@H]2c3cc(C(=O)N(C)C)n(CCF)c3C[C@H]2CN1C(=O)c1ccccc1`: 0.923.

The compound `COC(=O)[C@@]1(Cc2ccccc2N=[N+]=[N-])N=C(c2ccc(OCCCO)cc2)O[C@H]1c1ccccc1` had a composite z-score of 0.87. As for `C=CCC(OC(C)=O)[C@@H]1[C@@H](N(Cc2cccc3ccccc23)C(=O)c2ccc(C)cc2)c2cc(OCCCO)ccc2N1C(=O)c1ccc2ccccc2c1` (stereo partly drawn), the figure is 0.281.
